SKKanGAS inh: blocks kanamycin growth of S. pyogenes SKKanGAS strain | BacTiter-Glo, 6 h | inhibition, % at 7.5 µM | hit rate 1.3% among 300,000 | AID 1662;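 active = mean replicate score, as percent of positive control median, at least 50; inconclusive = mean below 50 but one replicate at or above 50; inactive = mean and every replicate below 50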;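 note: strain carries kanamycin resistance gene driven by streptokinase promoter and grows in 40 µg/ml kanamycin; loss of luminescence reflects streptokinase promoter inhibition or plain growth inhibition; 0% = median of DMSO wells and 100% = positive control at its reference dose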
tim23-1 inh: growth inhibitors of tim23-1 mutant yeast. inhibition, % at 20 µM. S. cerevisiae tim23-1 growth, BacTiter-Glo luminescence, 24 h. hit rate 1.3% among 330,000. AID 463212;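 active = growth inhibition of the mutant yeast at or above 50%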;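 note: temperature-sensitive mutant grown at 25 °C; plate controls were DMSO-treated mutant yeast for no effect and medium wells lacking yeast for full effect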
PfHsp90 yeast 2: reduces growth (ATP signal) of yeast expressing P. falciparum Hsp90; S. cerevisiae expressing PfHsp90, BacTiter-Glo ATP, 48 h; yeast lacking PDR1 and PDR3 efflux regulators; inhibition, % at 9.4 µM; hit rate 0.32% among 310,000;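 active = every replicate shows inhibition above about 80%, whatever the replicate mean, limit read from the data; inconclusive = mean inhibition reaches the set limit but some replicate falls short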;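 note: 0% = DMSO neutral controls and 100% = 20 µM radicicol positive controls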
NALP3 yeast inh: blocks the NALP3 inflammasome reconstituted in yeast; Yeast reconstituted NLRP3/ASC/caspase-1, beta-gal luminescence, 24 h; inhibition, % at 10 µM; hit rate 0.39% among 330,000; AID 2825;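 active = inhibition of 50% or more; inactive = inhibition below 50%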;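 note: plate controls were induced DMSO wells for no effect and uninduced yeast grown without galactose for full effect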
TIM10 inh: inhibits growth of TIM10 yeast strain; S. cerevisiae TIM10 strain growth, BacTiter-Glo luminescence, 24 h; inhibition, % at 10 µM; hit rate 1.4% among 330,000;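 active = inhibition of 40% or more at the single tested concentration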;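 note: wild-type TIM10 isogenic control strain grown at permissive 25 °C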
tim10-1 inh: tim10-1 yeast growth inhibition. S. cerevisiae tim10-1 ts strain growth, BacTiter-Glo, 24 h. inhibition, % at 20 µM. hit rate 2.2% among 330,000. AID 463190;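 active = inhibition of at least 40%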;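 note: mutant grown at 25 °C; 0% = DMSO wells with yeast and 100% = wells holding no yeast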
tim10-1 conf: tim10-1 yeast growth inhibition, confirmed | shares compounds with tim10-1 inh | S. cerevisiae tim10-1 ts strain growth, BacTiter-Glo, 24 h | inhibition, % at 20 µM | hit rate 56% among 7,400;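 active = inhibition of yeast growth at or above a set limit in either of two repeat tests at 20 µM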;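 note: tim10-1 mutant grown at permissive 25 °C to find synthetic lethal compounds; 0% = DMSO yeast wells and 100% = medium wells without yeast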
Starred values were filed as active, the others as inactive; ! = a repeat was not active. The list is not random: actives were taken first. Their share in the collection is about 4.5%.

Results for CN1CCN(CCCN2c3ccccc3Sc3ccc(C(F)(F)F)cc32)CC1 ?
SKKanGAS inh: 7; tim23-1 inh: 17; PfHsp90 yeast 2: -15; NALP3 yeast inh: 32; TIM10 inh: 27; tim10-1 inh: 42*; tim10-1 conf: 26

What do the screens show for `Cc1nc(NCc2ccccn2)c2c3c(sc2n1)CCCC3`?
SKKanGAS inh: 2; tim23-1 inh: 39; PfHsp90 yeast 2: -51; NALP3 yeast inh: 17; TIM10 inh: 16; tim10-1 inh: 41*; tim10-1 conf: 41*

What do the screens show for `COc1ccc2c(c1)/C(=C/c1cc(OC)c(OC)c(OC)c1)C(=O)N2`?
PfHsp90 yeast 2: -7

How did N#Cc1ccc(C#Cc2ccc3oc4ccccc4c(=O)c3c2)cc1 do in these assays?
tim23-1 inh: -4; PfHsp90 yeast 2: -16; NALP3 yeast inh: 3; TIM10 inh: -1; tim10-1 inh: -3

How did COc1ccc(C(CCNCc2ccc(F)cc2)c2ccc(F)cc2)cc1 (stereo not given) do in these assays?
SKKanGAS inh: -4; tim23-1 inh: 32; PfHsp90 yeast 2: 7; NALP3 yeast inh: 35; TIM10 inh: 20; tim10-1 inh: 0

How did O=c1c2[nH]c3ccc(F)cc3c2nc2n1CCS2 do in these assays?
SKKanGAS inh: 13; tim23-1 inh: 19; PfHsp90 yeast 2: -16; NALP3 yeast inh: 6; TIM10 inh: 26; tim10-1 inh: 46*; tim10-1 conf: 40*

Results for O=C(CCCN1C(=O)c2ccccc2C1=O)Nc1cccc(S(=O)(=O)NC2=NCCC2)c1 ?
SKKanGAS inh: -12; tim23-1 inh: 13; PfHsp90 yeast 2: 5; NALP3 yeast inh: 8; TIM10 inh: 7; tim10-1 inh: -9

Results for COc1ccccc1Oc1ccc(NC(=O)Cc2ccccc2)cc1 ?
SKKanGAS inh: -2; tim23-1 inh: 24; NALP3 yeast inh: 29; TIM10 inh: 6; tim10-1 inh: 4

How did CCOc1ccc(N=Nc2c(C)[nH]n(-c3ccccc3)c2=O)cc1 do in these assays?
SKKanGAS inh: 0; tim23-1 inh: 5; PfHsp90 yeast 2: -11; NALP3 yeast inh: 20; TIM10 inh: -12; tim10-1 inh: -14

Results for CCOc1ccccc1N1CCN(C(=O)c2ccc(-c3ccc(OC(C)=O)cc3)cc2)CC1 ?
SKKanGAS inh: 34; tim23-1 inh: 38; PfHsp90 yeast 2: -21; NALP3 yeast inh: 3; TIM10 inh: 16; tim10-1 inh: 41*; tim10-1 conf: 23

How did CCN(CC(=O)Nc1c(F)cccc1F)C(=O)/C=C/c1ccc2c(c1)OCO2 do in these assays?
SKKanGAS inh: 14; tim23-1 inh: 16; PfHsp90 yeast 2: -10; NALP3 yeast inh: 9; TIM10 inh: 0; tim10-1 inh: 26

What do the screens show for `COc1ccc(N2CCN(S(=O)(=O)c3c(C)[nH]c(C)c3C(=O)N3CCCCC3)CC2)cc1`?
SKKanGAS inh: -6; tim23-1 inh: 8; PfHsp90 yeast 2: -3; NALP3 yeast inh: 4; TIM10 inh: -5; tim10-1 inh: 26

What do the screens show for `COc1ccc([C@H]2/C=C\CN(C(=O)[C@H](Cc3ccccc3)NC(=O)OCC3c4ccccc4-c4ccccc43)CC(=O)N2Cc2ccc(F)cc2)cc1`?
SKKanGAS inh: 19; tim23-1 inh: 14; NALP3 yeast inh: -1; TIM10 inh: 4; tim10-1 inh: 95*; tim10-1 conf: 19

How did COc1cnc(-c2ccccn2)nc1Oc1cccc(C(F)(F)F)c1 do in these assays?
SKKanGAS inh: 38; tim23-1 inh: 38; PfHsp90 yeast 2: 0; NALP3 yeast inh: 29; TIM10 inh: 21; tim10-1 inh: 44*; tim10-1 conf: 22

Results for FC(F)Oc1ccc(/C=N/c2c(-c3ccc(OC(F)F)cc3)nc3n2CCS3)cc1 ?
SKKanGAS inh: 9; tim23-1 inh: 9; PfHsp90 yeast 2: 0; NALP3 yeast inh: 7; TIM10 inh: 6; tim10-1 inh: 47*; tim10-1 conf: 24

What do the screens show for `COc1ccccc1OCC(=O)NCCS(=O)(=O)N1CCN(c2ccccc2)CC1`?
SKKanGAS inh: 0; tim23-1 inh: 11; PfHsp90 yeast 2: -14; NALP3 yeast inh: 0; TIM10 inh: 3; tim10-1 inh: 17

What do the screens show for `CCC1(C)Cc2ccccc2-c2c1c(=O)n(-c1ccc(C)cc1)c1nnnn21` (stereo not given)?
SKKanGAS inh: -1; tim23-1 inh: -1; PfHsp90 yeast 2: 5; NALP3 yeast inh: 6; TIM10 inh: 13; tim10-1 inh: 11

Results for Cc1ccc(-c2nnc(N3CCC(C)CC3)c3ccccc23)cc1C ?
SKKanGAS inh: 37; tim23-1 inh: 48; PfHsp90 yeast 2: 0; NALP3 yeast inh: 21; TIM10 inh: 4; tim10-1 inh: 19

What do the screens show for `Cc1ccc(S(=O)(=O)n2nc(OC(=O)C3CCCCC3)cc2N)cc1`?
SKKanGAS inh: 2; tim23-1 inh: 24; PfHsp90 yeast 2: -2; NALP3 yeast inh: 2; TIM10 inh: 30; tim10-1 inh: 42*; tim10-1 conf: 28

What do the screens show for `O=C(Nc1ccc(N2CCOCC2)c(Cl)c1)c1c(F)c(F)c(F)c(F)c1F`?
SKKanGAS inh: 1; tim23-1 inh: 24; PfHsp90 yeast 2: -40; NALP3 yeast inh: -95; TIM10 inh: 32; tim10-1 inh: 50*; tim10-1 conf: 40*

How did Cn1c(=O)c2c(nc(CN3CCN(Cc4ccccc4)CC3)n2Cc2cccc(Cl)c2)n(C)c1=O do in these assays?
SKKanGAS inh: -4; tim23-1 inh: 17; PfHsp90 yeast 2: 10; NALP3 yeast inh: 27; TIM10 inh: 9; tim10-1 inh: 18

Results for Cc1cc(C(=O)N2CCN(C(c3ccccc3)c3ccccc3)CC2)no1 ?
SKKanGAS inh: -5; tim23-1 inh: 26; PfHsp90 yeast 2: -11; NALP3 yeast inh: 11; TIM10 inh: 35; tim10-1 inh: 41*; tim10-1 conf: 24

How did C/C(=N\NC(=S)NC(C)C)c1ccc(-n2ccnc2)cc1 do in these assays?
SKKanGAS inh: -4; tim23-1 inh: 34; NALP3 yeast inh: 18; TIM10 inh: 22; tim10-1 inh: 43*; tim10-1 conf: 20

How did O=C(Nc1ncc([N+](=O)[O-])s1)c1cccs1 do in these assays?
SKKanGAS inh: 8; tim23-1 inh: 32; PfHsp90 yeast 2: 54; NALP3 yeast inh: 20; TIM10 inh: 22; tim10-1 inh: 43*!; tim10-1 conf: 38*

Results for COc1ccc(S(=O)(=O)N(C)C)cc1NC(=O)COC(=O)C1CC1 ?
tim23-1 inh: 0; PfHsp90 yeast 2: 6; NALP3 yeast inh: -7; TIM10 inh: 11; tim10-1 inh: -9

What do the screens show for `CCN(CC)S(=O)(=O)c1ccc2oc(C(=O)NCc3ccc(F)cc3)c(C)c2c1`?
tim23-1 inh: 32; PfHsp90 yeast 2: 6; NALP3 yeast inh: 5; TIM10 inh: 32; tim10-1 inh: 44*; tim10-1 conf: 39*
